Drawing on PubChem BioAssay (EPA / NIEHS), this text covers outcome and AC50 for 40 molecules.

Activity calls are given as the source filed them. Rule for the calls: active = hit-call score of the fitted dose curve at least 0.9, where 1 is the maximum; inactive = score below 0.9.

The nature of the experiment: Tanguay_ZF_120hpf_BRN: Oregon State University Tanguay Lab 120 Hour Post-fertilization zebrafish Assay for Brain Region Malformation (AID 2284402). As to the method: Tanguay_ZF_120hpf is a whole embryo, multiplexed endpoint assay using zebrafish larvae exposed for 120 hours post fertilization on a 96-well plate.Tanguay_ZF_120hpf_BRN is one of one assay component(s) measured or calculated from the Tanguay_ZF_120hpf assay. It is designed to make measurements of zebrafish development as detected with brightfield microscopy of developing zebrafish embryos.Data from the assay component Tanguay_ZF_120hpf_BRN was analyzed into 1 assay endpoints. This assay endpoint, Tanguay_ZF_120hpf_BRN, was analyzed in the positive analysis fitting direction relative to DMSO as the negative control and baseline of activity. Using a type of morphology reporter, gain-of-signal activity can be used to understand changes in developmentals as they relate to the whole embryo. To generalize the intended target to other relatable targets, this assay endpoint is annotated to the zebrafish development intended target family, where the subfamily is brain morphogenesis.
Zebrafish husbandry: Tropical 5D wild-type adult zebrafish were housed in at an approximate density of 1000 per 100 gallon tank at the Sinnhuber Aquatic Research Laboratory, Oregon State University, Corvallis, OR. Each tank was kept at standard laboratory conditions of 28C on a 14-h light/10-h dark photoperiod in fish water consisting of reverse osmosis water supplemented with a commercially available salt (Instant Ocean). Spawning funnels were placed into the tanks the night prior, and embryos were collected and staged. To increase bioavailability, the chorion was enzymatically removed using pronase (63.6mg/ml, >/= 3.5U/mg, Sigma-Aldrich: P5147) at 4 hours post fertilization (hpf) using a custom automated dechorionator.Chemical exposures: Six hpf dechorionated embryos were placed 1 embryo per well in a 96-well plate prefilled with 90 ul of EM using automated embryo placement systems (AEPS). Ten microliters of each row of dilution plate 2 was added to 2 exposure plates. The final DMSO concentration used was 0.64% (vol/vol). Thirty-two embryos were also exposed to 5uM trimethyltin chloride (positive control). Plates were sealed to prevent evaporation and foil covered to reduce light exposure and kept in a 28C incubator. Embryos were statically exposed until 120 hpf. At 24 hpf, embryos were assessed for photomotor response using a custom photomotor response analysis tool (PRAT) and for developmental toxicity endpoints (MO24: mortality at 24 hpf, DP: developmental progression, SM: spontaneous movement, and NC: notochord distortion). At 120 hpf, locomotor activity was measured using Viewpoint Zebralab and assessed for 13 endpoints. Zebrafish acquisition and analysis program (ZAAP), a custom program designed to inventory, acquire, and manage zebrafish data, was used to collect developmental endpoints as either present or absent (i.e., binary responses were recorded). If mortality occurred for an embryo (at either 24 or 120 hpf), the non-mortality endpoints were not measured.
With `O=C(O)C(F)(F)C(F)(F)F`, the result was inactive.

For `OCC(F)(F)C(F)(F)C(F)(F)F`, the result was inactive.

As to `C=CC(=O)OCC(F)(F)C(F)(F)C(F)(F)C(F)(F)COC(=O)C=C`, the outcome was inactive.

In the case of `FC(F)(F)C(F)(F)C(F)(F)C(F)(F)C(F)(F)C(F)(F)C(F)(F)C(F)(F)CCS`, the molecule was called inactive. As to `FC(F)(F)C(F)(F)C(F)(F)C(F)(F)CCI`, the call was inactive. In the case of `O=C(O)C(F)(F)C(F)(F)C(F)(F)C(F)(F)C(F)(F)C(F)(F)C(F)(F)C(F)(F)C(F)(F)C(F)(F)C(F)(F)C(F)(F)C(F)(F)F`, the result was inactive. Still for that read-out and setting: with `FC(F)(F)C(F)(F)C(F)(F)C(F)(F)C(F)(F)C(F)(F)C(F)(F)I` the entry was “inactive”; with `O=C(O)C(F)(F)C(F)(F)OC(F)(F)F`, “inactive”. On the same count and under the same terms, then `FC(F)(F)C(F)(F)C(F)(F)C(F)(F)C(F)(F)C(F)(F)C(F)(F)Br`, with “inactive”. The same measure, in the same setting: with `FC(F)(F)C(F)(F)CNCC(F)(F)C(F)(F)F` the entry was “inactive”; with `OCCCC(F)(F)C(F)(F)C(F)(F)C(F)(F)C(F)(F)C(F)(F)C(F)(F)F`, “inactive”.

On to `FC(F)(F)C(F)(F)C(F)(F)C(F)(F)C(F)(F)CCI`, for which the molecule was called inactive. Turning to `O=C(O)C(F)(F)C(F)(F)C(F)(F)C(F)(F)F`, the outcome was inactive. Regarding `C=C(C)C(=O)OCC(F)(F)C(F)(F)C(F)(F)F`, the molecule was called inactive. For `FC(F)(F)C(F)(F)C(F)(F)CI`, the molecule was classed as inactive.

For `O=C(O)C(F)(F)C(F)(F)C(F)(F)F`, the molecule was classed as inactive. Take `Cc1ccc(S(=O)(=O)OCC(F)(F)C(F)(F)C(F)(F)C(F)(F)C(F)(F)C(F)F)cc1`: the molecule was called inactive.

As for `O=C(O)C(F)(F)C(F)(F)C(F)F`, the molecule was called inactive.

Take `OCC(F)(F)C(F)(F)C(F)(F)C(F)F`: the molecule was called inactive. Same read-out and setting: with `O=S(=O)(OCC(F)F)C(F)(F)F` the entry was “inactive”. Take `COC(=O)CCC(F)(F)C(F)(F)C(F)(F)C(F)(F)F`: the outcome was inactive. Consider `C=CC(F)(F)C(F)(F)C(F)(F)C(F)(F)C(F)(F)C(F)(F)C(F)(F)C(F)(F)F`, for which the result was inactive. `OCC(F)(F)C(F)(F)C(F)(F)C(F)(F)C(F)(F)C(F)(F)F`: the outcome was inactive. Consider `OCCCC(F)(F)C(F)(F)C(F)(F)F`, for which the molecule was classed as inactive.

As for `CCCCCCCCC(F)(F)C(F)(F)C(F)(F)C(F)(F)C(F)(F)C(F)(F)F`, the outcome was inactive.

In the case of `CCO[Si](CCC(F)(F)C(F)(F)C(F)(F)C(F)(F)C(F)(F)C(F)(F)F)(OCC)OCC`, the molecule was called inactive.

In the case of `CC(C)(C)C(=O)CC(=O)C(F)(F)C(F)(F)C(F)(F)F`, the result was inactive. As for `O=C(CC(=O)C(F)(F)C(F)(F)F)C(F)(F)F`, the molecule was classed as inactive. The same measure, in the same setting: then `FC(F)(F)C(F)(F)C(F)(F)N(C(F)(F)C(F)(F)C(F)(F)F)C(F)(F)C(F)(F)C(F)(F)F`, with “inactive”.

As to `O=S(=O)(O)C(F)(F)C(F)(F)C(F)(F)C(F)(F)C(F)(F)C(F)(F)C(F)(F)F`, the AC50 is 52.4 µM (active). With `O=C(O)C=C(C(F)(F)F)C(F)(F)F`, the call was inactive. Take `C=CC(F)(F)C(F)(F)C(F)(F)C(F)(F)C(F)(F)C(F)(F)C(F)(F)C(F)(F)C=C`: the molecule was called inactive. For `N=C(N)C(F)(F)C(F)(F)C(F)(F)C(F)(F)C(F)(F)C(F)(F)C(F)(F)F`, the call was inactive. In the case of `FC1CC(F)(F)C(F)(F)C1(F)F` (stereo not given), the molecule was called inactive. As for `O=C(O)C(F)(OC(F)(F)C(F)(OC(F)(F)C(F)(OC(F)(F)C(F)(F)C(F)(F)F)C(F)(F)F)C(F)(F)F)C(F)(F)F` (stereo not given), the result was inactive. As for `OCC(F)(F)C(F)(F)C(F)(F)C(F)(F)C(F)(F)C(F)F`, the call was inactive. `NC(=O)C(F)(F)C(F)(F)C(F)(F)C(F)(F)F`: the molecule was called inactive. The same measure, in the same setting: with `C=C(C)C(=O)OCCC(F)(F)C(F)(F)C(F)(F)C(F)(F)C(F)(C(F)(F)F)C(F)(F)F` the entry was “inactive”. Still for that read-out and setting: with `O=C(O)C(F)(F)C(F)(F)C(F)(F)C(F)(F)C(F)(F)C(F)(F)C(F)(F)C(F)(F)C(F)(F)C(F)F` the entry was “inactive”; with `FC(F)(F)C(F)(F)C(F)(F)C(F)(F)C(F)(F)C(F)(F)C(F)(F)C(F)(F)F`, “inactive”.
